D2 ag-1: HTS Assay for Allosteric Agonists of the Human D2 Dopamine Receptor: Primary Screen for Agonists; D(2) dopamine receptor (Homo sapiens), P14416; HEK293 T-REx D2 cells, calcium flux agonist mode; activation, % at 2 µM; hit rate 0.53% among 340,000;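 active = activation over 3 SD above normal in the single-dose calcium agonist read, cut at about 30% in these data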; also: 0% is about no effect
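Agonism is scored from calcium flux in a force-coupled, inducible HEK293 cell line expressing D2, read kinetically for 180 s after compound addition against dopamine controls.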
D2 ag-2: Beta-Arrestin HTS for Positive Allosteric Modulators of the Human D2 Dopamine Receptor: Agonists | D(2) dopamine receptor (Homo sapiens), P14416 | DiscoveRx PathHunter D2 beta-arrestin, luminescence, 90 min; 100% = 57 uM dopamine signal | activation, % (no concentration beside the values) | hit rate 0.084% among 360,000 | AID 624465, 2012; in the data active = activation above about 40%; inconclusive = between about 15% and that limit
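Agonist mode: compounds alone added to overnight-plated D2 PathHunter cells for 90 min at 37 C, with 57 uM final dopamine (EC100) defining full response. Beta-arrestin recruitment detected by chemiluminescent reagent, read after 1 h at ambient temperature.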
D2 antag: HTS Assay for Allosteric Antagonists of the Human D2 Dopamine Receptor: Primary Screen for Antagonists. inhibition, % at 10 µM. hit rate 2% among 340,000. AID 485344, 2010. HEK293 TREx D2 cells, calcium flux, dopamine EC80; in the data active = inhibition above about 30%; inactive = below that, where a call was filed; also: 0% is about no effect
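Calcium mobilization kinetics were recorded at 1 s intervals in tetracycline-induced HEK293 T-REx D2 cells, first for 180 s after compound addition and then 180 s after EC80 dopamine.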
D2 PAM-1: HTS Assay for Positive Allosteric Modulators of the Human D2 Dopamine Receptor: Primary Screen for Potentiators. HEK293 T-REx D2, calcium flux, EC20 dopamine potentiation. AID 485347, 2010. hit rate 0.34% among 340,000. potentiation, % at 10 µM. D(2) dopamine receptor (Homo sapiens), P14416;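 active = potentiation over 3 SD above the plate norm, cut at about 30% in these data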; also: 0% is about no effect
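Calcium flux readout, no-wash dye, 1 read/s. Inducible HEK293 Trex D2 line, overnight 30 C. Compound alone 180 s (agonist flags), then EC20 dopamine, another 180 s to score potentiation.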
D2 PAM-2: Beta-Arrestin HTS for Positive Allosteric Modulators of the Human D2 Dopamine Receptor: Potentiators | DiscoveRx D2 beta-arrestin cells, luminescence, 90 min; 100% = 57 uM dopamine signal | potentiation, % (no concentration beside the values) | hit rate 0.23% among 360,000; in the data active = potentiation above about 50%; inconclusive = mostly about 30% to 49%
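PathHunter D2 cells, attached overnight at 37 deg C, received compound in DMSO plus dopamine at EC20 (50 nM final) for 90 min at 37 deg C. Beta-arrestin recruitment was read as luminescence after 1 h with detection reagent at ambient temperature.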
D3 ag: qHTS of D3 Dopamine Receptor Agonist: D3 Dopamine Receptor B-arrestin Agonist Confirmatory Assay; shares compounds with D2 ag-1; DiscoveRx D3 beta-arrestin cells, luminescence, 90 min; Potency, µM (titrated, usually from 76.9 µM), inactives show top-dose activation, usual class: activators; hit rate 4% among 2,300; AID 720506, 2013;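 also: potency is read from the fitted curve at half-maximal effect; 100% = dopamine control response; nearly all actives have a fitted effect of over 70% in size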
Target sequence (P35462 whole entry, looked up): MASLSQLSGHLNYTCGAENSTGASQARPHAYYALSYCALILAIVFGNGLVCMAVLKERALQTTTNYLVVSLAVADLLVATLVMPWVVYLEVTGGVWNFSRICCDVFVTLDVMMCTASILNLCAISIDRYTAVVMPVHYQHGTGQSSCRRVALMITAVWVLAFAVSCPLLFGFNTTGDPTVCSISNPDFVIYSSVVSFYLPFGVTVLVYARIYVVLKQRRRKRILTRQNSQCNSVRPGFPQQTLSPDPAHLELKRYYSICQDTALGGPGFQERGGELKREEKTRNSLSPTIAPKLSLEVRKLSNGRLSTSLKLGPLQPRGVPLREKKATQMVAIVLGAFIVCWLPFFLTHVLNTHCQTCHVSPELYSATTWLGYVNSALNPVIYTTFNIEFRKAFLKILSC
D2 ag-3: qHTS of D3 Dopamine Receptor Agonist: D2 Dopamine Receptor B-arrestin Agonist Counterscreen; shares compounds with D2 ag-1; DiscoveRx PathHunter D2 beta-arrestin, luminescence, 90 min; response scale: percent relative to full dopamine signal; Potency, µM (highest dose often 76.9 µM), for the others: top-dose activation, actives largely listed as activators; hit rate 5.9% among 2,300; AID 720507, 2013; also: potency is read from the fitted curve at half-maximal effect; % of control where 0% means no effect; nearly all actives have a fitted effect of over 70% in size
* marks the source's active call; other numbers are inactive results; ? = inconclusive; / = no result given; ! = not active in a repeat. In the library only some 2.4% were active in any assay of this set; here they are far more common. Unless noted, calls follow the shape of the dose curve; as a rule, active = well fitted activation curve with a large enough effect; inconclusive = small, poorly fitted or top-dose-only effect; inactive = flat fitted curve, though single readings scatter.

SMILES | D2 ag-1 | D2 ag-2 | D2 antag | D2 PAM-1 | D2 PAM-2 | D3 ag | D2 ag-3
O=c1c2ccccc2nc(/C=C/c2ccc(F)cc2)n1-c1ccccn1 | 0 | -4 | -17 | 7 | -4 | / | /
NNCc1cccc(O)c1 | 0 | 2 | -22 | -3 | -9 | / | /
Cc1ccc(S(=O)(=O)N2CCCCC2)cc1NC(=O)CN1CC=C(c2ccccc2)CC1 | 0 | -4 | 4 | -6 | -11 | / | /
CN(C)c1cccc(CN2CCN(c3ccccc3)CC2)c1 | / | 6 | / | / | -10 | / | /
CSc1ccc(CN2CCN(C(=O)Cc3ccccc3)CC2)cc1 | / | -6 | / | / | -10 | / | /
CC(C)N1CC=C(c2c[nH]c3ccccc23)CC1 | / | -1 | / | / | -39 | / | /
CCN(CC)S(=O)(=O)c1cc(NC(=O)C(C)N2CC=C(c3ccccc3)CC2)ccc1C (centres undefined) | 44* | ? | 14 | -26 | -15 | 20% | ?
Cn1c(=O)n(C)c2cc(CNCCc3ccc(F)cc3)ccc21 | 2 | / | / | -10 | / | / | /
COc1ccccc1N1CCN(Cc2cccc(OC)c2O)CC1 | 74* | 9 | 81* | -28 | -6 | -6% | 19%
CCN(CC)C(=O)N[C@H]1C[C@@H]2c3cccc4[nH]cc(c34)C[C@H]2N(C)C1 | 83* | ? | 83* | -28 | 13 | ? | 0.002µM*
O=[N+]([O-])c1ccc(N2CCCCC2)c2ncccc12 | 0 | -2 | -26 | 16 | -8 | / | /
OCCN1C2CCC1CC(O)(c1ccc(F)cc1)C2 (centres undefined) | 1 | -2 | 48* | -19 | -39 | / | /
Fc1ccc(C(OCCN2CCCC2)c2ccc(F)cc2)cc1 | 1 | -5 | 13 | -23 | -41 | / | /
CN(C)C1(CNC(=O)c2ccc(NS(=O)(=O)c3ccc(Cl)c(Cl)c3)cc2)CCCCC1 | 1 | -1 | 8 | 0 | -3 | / | /
CCN(CC)CCSc1nc2ccccc2c(=O)n1-c1ccc(Cl)cc1 | -4 | / | / | 0 | / | / | /
CC(=O)c1cccc(OCC(O)CN2CC=C(c3ccccc3)CC2)c1 (centres undefined) | 79* | 42* | 80* | -29 | 51* | ? | ?
O=C(c1ccc2c(c1)N(Cc1c(F)cccc1Cl)C(=O)c1ccccc1S2)N1CCC2(CC1)OCCO2 | 0 | / | / | -1 | / | / | /
CN1C(=O)/C(=C\c2ccc(N3CCCCC3)o2)C(=O)NC1=S | 33* | -5 | 5 | 5 | -6 | -34% | -6%
O=C(/C=C/c1c[nH]c2ccccc12)c1c(O)n(CCc2ccccc2)c(=O)[nH]c1=O | 40* | -1 | 37* | -7 | -3 | / | /
Cc1c(Cl)cccc1NC(=O)CN1C(=O)C(C)N=C(c2ccccc2)c2ccccc21 (centres undefined) | 0 | / | / | 18 | / | / | /
CCC(=O)N1CC(=O)Nc2ccc(C)cc2C1c1ccc(F)cc1 (centres undefined) | -1 | / | / | 13 | / | / | /
O=C1CN=C(c2ccccc2)c2cc(Cl)ccc2N1Cc1ccc(Cl)cc1 | 1 | / | / | 5 | / | / | /
Cn1c(=O)n(C)c2cc(CNCCc3ccccc3)ccc21 | 3 | / | / | / | / | / | /
Cc1ccsc1C(=O)C1CCCN(Cc2c(C)nn(C(C)C)c2C)C1 (centres undefined) | -1 | -2 | 57* | -18 | -12 | / | /
CCCN1CC[C@@H]2c3cc(O)ccc3CC[C@@H]21 | 66* | 7 | 73* | -11 | -5 | ? | ?
O=C(CNC(=O)c1cccc(Cl)c1)Nc1ccc(Br)cc1C(=O)c1ccccc1 | 1 | 1 | 9 | -11 | -20 | / | /
Cc1ccc2c(c1)Oc1ccccc1N=C2 | / | -6 | / | / | -11 | / | /

Screens deposited in PubChem BioAssay by National Center for Advancing Translational Sciences (NCATS).
